In the supplement of paper PMC11732987, “Enantioselective OTUD7B fragment discovery through chemoproteomics screening and high-throughput optimisation” (Communications Chemistry, 2025):

Tests used:
Assay in all cases: log2 ratio of Biotin-Ahx-Ub-VS probe labelling (fragment/DMSO); higher = less target engagement (more negative = stronger competition), active = hit call of the paper (q ≤ 0.05, log2 ratio ≤ -1)
Conditions in all cases: compound concentration: 200 uM; treatment time: 3 h
[1] = target: T1, ALG13 (UniProt Q9NP73)
T1 sequence (whole entry): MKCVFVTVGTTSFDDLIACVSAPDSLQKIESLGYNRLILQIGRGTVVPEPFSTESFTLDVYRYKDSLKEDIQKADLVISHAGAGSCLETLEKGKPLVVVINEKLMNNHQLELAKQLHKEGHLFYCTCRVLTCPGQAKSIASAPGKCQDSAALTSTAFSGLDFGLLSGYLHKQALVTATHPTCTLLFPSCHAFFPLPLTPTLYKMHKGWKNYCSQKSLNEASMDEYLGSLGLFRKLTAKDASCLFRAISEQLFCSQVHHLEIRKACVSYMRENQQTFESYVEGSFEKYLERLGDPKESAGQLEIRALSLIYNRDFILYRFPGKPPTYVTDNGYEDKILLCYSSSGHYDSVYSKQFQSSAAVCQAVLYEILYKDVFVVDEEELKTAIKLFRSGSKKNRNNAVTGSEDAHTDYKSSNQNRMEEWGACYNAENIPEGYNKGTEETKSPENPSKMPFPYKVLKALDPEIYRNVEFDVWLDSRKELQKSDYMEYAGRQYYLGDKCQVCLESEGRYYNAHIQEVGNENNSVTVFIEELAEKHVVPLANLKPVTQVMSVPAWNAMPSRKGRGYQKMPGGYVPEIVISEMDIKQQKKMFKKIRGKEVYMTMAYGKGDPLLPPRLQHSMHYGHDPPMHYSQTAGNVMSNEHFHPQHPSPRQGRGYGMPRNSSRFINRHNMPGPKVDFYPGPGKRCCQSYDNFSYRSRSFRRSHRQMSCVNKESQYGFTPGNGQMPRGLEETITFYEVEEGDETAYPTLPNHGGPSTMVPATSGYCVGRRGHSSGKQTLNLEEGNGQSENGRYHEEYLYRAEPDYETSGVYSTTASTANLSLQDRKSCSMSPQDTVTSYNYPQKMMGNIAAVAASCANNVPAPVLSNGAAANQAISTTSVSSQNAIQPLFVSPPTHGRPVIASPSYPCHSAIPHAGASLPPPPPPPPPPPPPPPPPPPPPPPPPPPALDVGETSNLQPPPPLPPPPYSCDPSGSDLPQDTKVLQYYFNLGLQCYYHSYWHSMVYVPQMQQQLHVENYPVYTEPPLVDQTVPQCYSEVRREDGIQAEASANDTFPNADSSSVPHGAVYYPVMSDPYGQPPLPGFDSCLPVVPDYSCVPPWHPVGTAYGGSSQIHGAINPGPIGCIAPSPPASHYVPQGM
Outline: (§1)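 Each value is an average log2 ratio of fragment to vehicle, tested by unpaired t-test. The underlying Spectronaut label-free quantities were global-median-normalised, and only proteins with ≥2 unique peptides were included. Triplicate HEK293T lysate samples (495 µg) were exposed to fragment at 200 µM or vehicle for 3 h, then to Biotin-Ahx-Ub-VS at 0.5 µM final for 1 h, before NeutrAvidin enrichment of labelled DUBs, LysC and trypsin digestion, and diaPASEF LC-MS/MS.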

[2] = target: ATXN3 (UniProt P54252)
Sequence of ATXN3 (P54252 whole entry): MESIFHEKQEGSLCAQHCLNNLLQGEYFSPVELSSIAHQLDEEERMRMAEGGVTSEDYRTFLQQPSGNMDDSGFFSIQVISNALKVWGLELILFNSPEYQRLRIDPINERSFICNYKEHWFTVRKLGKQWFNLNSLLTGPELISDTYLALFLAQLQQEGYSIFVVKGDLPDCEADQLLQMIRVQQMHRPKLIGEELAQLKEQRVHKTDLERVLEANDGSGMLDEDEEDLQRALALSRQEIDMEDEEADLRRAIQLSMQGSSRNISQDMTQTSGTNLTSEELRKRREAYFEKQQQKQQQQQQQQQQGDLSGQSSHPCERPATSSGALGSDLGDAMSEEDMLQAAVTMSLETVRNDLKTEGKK
Outline: as §1

[3] = target: T2, BAP1 (UniProt Q92560)
T2 sequence (whole entry): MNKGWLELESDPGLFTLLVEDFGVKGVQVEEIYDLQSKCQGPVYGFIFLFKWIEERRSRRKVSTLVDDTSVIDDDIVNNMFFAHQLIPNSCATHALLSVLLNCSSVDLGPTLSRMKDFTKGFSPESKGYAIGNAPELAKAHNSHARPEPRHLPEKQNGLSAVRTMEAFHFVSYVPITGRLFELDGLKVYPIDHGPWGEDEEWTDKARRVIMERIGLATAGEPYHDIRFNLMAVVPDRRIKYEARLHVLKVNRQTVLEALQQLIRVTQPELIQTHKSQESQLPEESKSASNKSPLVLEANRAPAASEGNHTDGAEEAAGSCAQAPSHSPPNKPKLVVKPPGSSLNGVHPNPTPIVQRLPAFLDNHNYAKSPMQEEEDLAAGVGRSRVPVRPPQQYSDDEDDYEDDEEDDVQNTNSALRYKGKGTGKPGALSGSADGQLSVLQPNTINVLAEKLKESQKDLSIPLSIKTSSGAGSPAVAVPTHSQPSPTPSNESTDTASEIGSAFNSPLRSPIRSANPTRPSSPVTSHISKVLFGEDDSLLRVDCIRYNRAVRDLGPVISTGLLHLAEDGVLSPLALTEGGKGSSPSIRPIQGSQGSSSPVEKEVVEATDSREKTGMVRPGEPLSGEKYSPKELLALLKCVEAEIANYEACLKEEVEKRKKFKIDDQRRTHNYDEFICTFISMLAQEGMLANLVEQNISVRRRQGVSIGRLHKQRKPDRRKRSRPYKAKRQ
Outline: as §1

[4] = target: EIF3F (UniProt O00303)
Sequence of EIF3F (O00303 whole entry): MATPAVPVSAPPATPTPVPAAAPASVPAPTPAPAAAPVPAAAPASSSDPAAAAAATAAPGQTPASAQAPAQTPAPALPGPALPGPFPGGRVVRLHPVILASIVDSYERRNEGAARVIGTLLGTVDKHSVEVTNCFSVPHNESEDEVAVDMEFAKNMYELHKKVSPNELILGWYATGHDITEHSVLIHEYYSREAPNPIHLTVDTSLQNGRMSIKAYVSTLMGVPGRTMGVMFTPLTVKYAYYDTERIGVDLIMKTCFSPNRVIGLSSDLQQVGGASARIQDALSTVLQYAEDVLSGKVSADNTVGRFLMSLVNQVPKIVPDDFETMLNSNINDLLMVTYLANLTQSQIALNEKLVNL
Outline: as §1

[5] = target: EIF3H (UniProt O15372)
Sequence of EIF3H (O15372 whole entry): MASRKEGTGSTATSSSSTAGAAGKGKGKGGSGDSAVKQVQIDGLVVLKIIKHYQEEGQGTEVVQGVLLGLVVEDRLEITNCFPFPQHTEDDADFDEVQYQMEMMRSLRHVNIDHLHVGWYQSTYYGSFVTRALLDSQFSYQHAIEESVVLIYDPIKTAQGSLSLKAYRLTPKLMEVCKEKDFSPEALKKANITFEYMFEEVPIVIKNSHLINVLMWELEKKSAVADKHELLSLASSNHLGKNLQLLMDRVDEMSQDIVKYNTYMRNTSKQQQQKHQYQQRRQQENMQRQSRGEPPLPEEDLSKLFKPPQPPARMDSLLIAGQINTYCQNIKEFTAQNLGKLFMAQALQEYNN
Outline: as §1

[6] = target: T3, FAM105A (UniProt Q9NUU6)
T3 sequence (whole entry): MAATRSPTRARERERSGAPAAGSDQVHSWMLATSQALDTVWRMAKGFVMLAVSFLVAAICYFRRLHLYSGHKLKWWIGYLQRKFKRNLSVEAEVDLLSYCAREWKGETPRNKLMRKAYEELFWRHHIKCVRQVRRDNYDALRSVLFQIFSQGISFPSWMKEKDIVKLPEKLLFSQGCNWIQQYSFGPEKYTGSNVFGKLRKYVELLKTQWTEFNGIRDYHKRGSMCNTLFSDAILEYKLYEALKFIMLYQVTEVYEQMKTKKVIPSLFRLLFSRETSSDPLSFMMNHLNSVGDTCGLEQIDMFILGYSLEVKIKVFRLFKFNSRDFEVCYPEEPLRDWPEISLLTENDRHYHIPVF
Outline: as §1

[7] = target: OTUB1 (UniProt Q96FW1)
Sequence of OTUB1 (Q96FW1 whole entry): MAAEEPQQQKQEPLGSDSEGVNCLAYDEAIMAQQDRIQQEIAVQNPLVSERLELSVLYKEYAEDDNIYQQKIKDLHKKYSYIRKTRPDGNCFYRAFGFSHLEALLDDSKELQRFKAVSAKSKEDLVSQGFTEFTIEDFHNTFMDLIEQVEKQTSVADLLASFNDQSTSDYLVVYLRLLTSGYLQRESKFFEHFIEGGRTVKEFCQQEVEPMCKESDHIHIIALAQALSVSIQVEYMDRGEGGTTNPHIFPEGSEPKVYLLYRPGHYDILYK
Outline: as §1

[8] = target: T4, OTUD4 (UniProt Q01804)
T4 sequence (whole entry): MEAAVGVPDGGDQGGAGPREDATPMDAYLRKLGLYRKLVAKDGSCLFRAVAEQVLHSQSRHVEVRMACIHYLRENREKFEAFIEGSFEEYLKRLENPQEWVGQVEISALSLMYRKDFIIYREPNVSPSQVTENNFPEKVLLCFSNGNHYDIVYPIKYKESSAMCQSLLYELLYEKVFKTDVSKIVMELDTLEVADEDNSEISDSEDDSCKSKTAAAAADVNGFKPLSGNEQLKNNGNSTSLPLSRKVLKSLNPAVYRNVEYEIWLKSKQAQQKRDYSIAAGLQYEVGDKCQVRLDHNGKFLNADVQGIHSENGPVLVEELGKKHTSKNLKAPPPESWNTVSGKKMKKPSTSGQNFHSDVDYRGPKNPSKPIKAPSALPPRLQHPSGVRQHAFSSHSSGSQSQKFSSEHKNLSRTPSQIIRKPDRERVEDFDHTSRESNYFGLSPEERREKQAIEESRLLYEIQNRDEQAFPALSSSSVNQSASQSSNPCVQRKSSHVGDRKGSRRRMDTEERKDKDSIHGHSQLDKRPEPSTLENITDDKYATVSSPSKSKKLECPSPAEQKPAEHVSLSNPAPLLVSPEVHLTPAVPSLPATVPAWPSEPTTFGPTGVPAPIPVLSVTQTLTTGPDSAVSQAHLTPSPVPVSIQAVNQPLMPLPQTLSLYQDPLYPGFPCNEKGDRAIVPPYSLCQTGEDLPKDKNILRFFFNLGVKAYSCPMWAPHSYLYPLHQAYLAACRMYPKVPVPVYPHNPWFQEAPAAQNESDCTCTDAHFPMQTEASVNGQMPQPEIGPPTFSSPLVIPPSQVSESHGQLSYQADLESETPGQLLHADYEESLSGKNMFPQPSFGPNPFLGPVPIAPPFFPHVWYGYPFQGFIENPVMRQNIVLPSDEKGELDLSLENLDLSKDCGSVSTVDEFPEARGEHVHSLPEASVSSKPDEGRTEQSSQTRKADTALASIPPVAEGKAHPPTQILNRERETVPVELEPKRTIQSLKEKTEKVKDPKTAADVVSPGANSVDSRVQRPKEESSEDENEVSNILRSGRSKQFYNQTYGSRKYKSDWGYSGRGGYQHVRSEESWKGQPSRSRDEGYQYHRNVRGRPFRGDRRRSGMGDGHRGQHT
Outline: as §1

[9] = target: T5, OTUD5 (UniProt Q96G74)
T5 sequence (whole entry): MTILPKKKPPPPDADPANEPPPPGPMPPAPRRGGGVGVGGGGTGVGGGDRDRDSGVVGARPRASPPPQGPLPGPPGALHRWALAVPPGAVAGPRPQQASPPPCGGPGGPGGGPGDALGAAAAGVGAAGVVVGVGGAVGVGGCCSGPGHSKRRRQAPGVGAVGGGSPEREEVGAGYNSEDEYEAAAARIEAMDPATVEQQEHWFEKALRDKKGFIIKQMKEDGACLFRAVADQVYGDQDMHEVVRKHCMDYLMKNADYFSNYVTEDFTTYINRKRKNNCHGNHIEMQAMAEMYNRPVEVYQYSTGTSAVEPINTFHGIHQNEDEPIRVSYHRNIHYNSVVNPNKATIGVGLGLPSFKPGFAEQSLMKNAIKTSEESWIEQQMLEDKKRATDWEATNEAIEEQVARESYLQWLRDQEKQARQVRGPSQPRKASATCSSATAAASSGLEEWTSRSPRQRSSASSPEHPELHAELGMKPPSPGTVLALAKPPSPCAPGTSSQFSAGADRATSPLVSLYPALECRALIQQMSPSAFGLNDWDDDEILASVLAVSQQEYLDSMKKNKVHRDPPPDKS
Outline: as §1

Measured: log2 ratio of Biotin-Ahx-Ub-VS probe labelling

O=C(CCl)NCCc1ccc2c(c1)OCCO2
active: [3] -1.7
inactive: [1] -0.0432 | [2] -0.16 | [4] -0.184 | [5] 0.186 | [6] 0.307 | [7] -0.173 | [8] -0.539 | [9] -0.693
